Measurements from PubChem BioAssay AID743169 (National Center for Advancing Translational Sciences (NCATS), 2013).
A number with no mark means an inactive call. Calls follow the shape of the dose curve; as a rule, active = well fitted curve in the direction sought with a large enough effect; inactive = no such curve, though single readings can be large or run the other way.

These compounds were tested against L-lactate dehydrogenase A chain (human) (UniProt V9HWB9) (assay: Extended Characterization of HPGD Inhibitors: Counterscreen Against LDHA). Conditions: LDHA enzyme, diaphorase/resazurin coupled fluorescence; series mostly up to 57.1 µM; activity change, negative = inhibition: at the top concentration.
Source text: The central role of HPGD is to inactivate prostaglandins such as prostaglandin E2 (PGE2) or prostaglandin D2 (PGD2). These prostaglandins are involved in a number of processes, including inflammation, differentiation, and cellular signaling, which makes HPGD an important target for pharmacological intervention. A number of prostaglandins of particular biological interest have been identified as substrates of HPGD. […] Over-production of PGE2 has been reported to promote tumor-associated neovascularization, cell proliferation, and tumor growth. […] In order to further characterize the compounds, we ran them against an LDHA counterscreen. LDHA converts pyruvate to lactate while regenerating NAD+ from NADH. LDHA enzymatic activity is then coupled to the activity of diaphorase, which reversibly catalyzes the reaction of […] while simultaneously reducing resazurin to the fluorescent resorufin. This change in fluorescence signal (excitation 544 nm; emission, 590 nm) was monitored using the ViewLux CCD imager (Perkin Elmer). Data were normalized against no enzyme control wells and no compound control wells. NIH Chemical Genomics Center [NCGC] NIH Molecular Libraries Probe Centers Network [MLPCN] MLPCN Grant: MH084681 Assay Submitter (PI): Structural Genomics Consortium
3 uL of LDHA enzyme in assay buffer are added to plate before 23 nL of compound/control are pinned into the solution. After a 15 min incubation, 1 uL of NADH (60 uM final) and sodium pyruvate (160 uM final) are added, incubated at 8 min at RT before another 1 uL of Diaphorase / Resazurin is added. The plate is read on the ViewLux after a 10 min RT incubation

| Compound | activity change, negative = inhibition [%] |
| --- | --- |
| O=C(c1ccc2c(c1)ncn2-c1cccc(C(F)(F)F)c1)N1CCCCC1 | 0.565 |
| Cc1ccc(-n2c(C)cc(-c3nnc4n3CCCCC4)c2C)cc1 | 1.62 |
| Cc1cccc(-n2cnc3cc(C(=O)N4CCCC(C)(C)C4)ccc32)c1 | 4.22 |
| Cc1cccc(-n2cnc3cc(C(=O)N4CCCC(C(F)(F)F)C4)ccc32)c1 (stereo not given) | -12.2 |
| Cc1cc(-c2nnc3n2CCCCC3)c(C)n1-c1cccc(C#N)c1 | 8.07 |
| Cc1cc(-c2nnc3n2CCCCC3)c(C)n1-c1ccc(Cl)c(Cl)c1 | 3.58 |
| COc1ccc(-n2cnc3cc(C(=O)N4CCCCC4)ccc32)cc1 | -0.645 |
| O=C(c1ccc2c(c1)ncn2-c1cccc(Cl)c1)N1CCCCC1 | 6.78 |
| Cc1cc(-c2nnc3n2CCCCC3)c(C)n1-c1cccc(Cl)c1 | 9.93 |
| Cc1cc(-c2nnc3n2CCCCC3)c(C)n1-c1cccc(C(F)(F)F)c1 | 4.3 |
